Source: PubChem BioAssay (Tox21)
Results filed as inconclusive are left out. Activity calls are given as the source filed them. Unless noted, calls come from the whole dose curve; as a rule, active = well fitted curve in the direction sought with a large enough effect in the repeat runs; inconclusive = weak or mixed curves; inactive = no such curve, though single readings can be large; an effect the other way counts as inactive or inconclusive.

Key:
[1] = qHTS assay to identify small molecule antagonists of the thyroid receptor (TR) signaling pathway - cell viability counter screen (AID 743064); note: nearly all actives have a fitted effect of over 50% in size; note: potency is the fitted concentration of half-maximal effect
Summary of the method: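 Viability of T3-stimulated (1 nM final) GH3.TRE-Luc cells is measured by CellTiter-Fluor fluorescence after 23.5 h compound exposure at 37 °C plus 30 min reagent incubation.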

[2] = qHTS assay to identify small molecule antagonists of the thyroid receptor (TR) signaling pathway (AID 743065); note: nearly all actives have a fitted effect of over 55% in size; note: potency is the fitted concentration of half-maximal effect
Summary of the method: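 GH3.TRE-Luc rat pituitary cells (two TREs driving luciferase) were dosed with compound, then stimulated with 1 nM T3 (final) for 23.5 h at 37 C. ONE-Glo luminescence was the read-out, with CellTiter-Fluor fluorescence as the cytotoxicity counter-screen.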

[3] = test system: thyroid hormone receptor (rat, GH3 cells); experiment: qHTS assay to identify small molecule agonists of the thyroid receptor (TR) signaling pathway (AID 743066; calls by dose curve)
[4] = qHTS assay to identify small molecule antagonists of the estrogen receptor alpha (ER-alpha) signaling pathway - cell viability counter screen (AID 743074; calls by dose curve;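 note: HEK293 cells carrying ER-alpha-UAS-bla reporter stimulated with 17beta-estradiol; nearly all actives have a fitted effect of over 45% in size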)
[5] = qHTS assay to identify small molecule antagonists of the estrogen receptor alpha (ER-alpha) signaling pathway using the BG1 cell line - cell viability counter screen (AID 743081);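 note: compound given together with 17beta-estradiol as the ER stimulus; series mostly up to about 70 µM; nearly all actives have a fitted effect of over 45% in size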
Aromatase (Homo sapiens) = Aromatase (Homo sapiens) (UniProt P11511); experiment: qHTS assay to identify aromatase inhibitors (AID 743083); note: series mostly up to about 70 µM; nearly all actives have a fitted effect of over 55% in size
[6] = qHTS assay to identify aromatase inhibitors - cell viability counter screen (AID 743084);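 note: cells stimulated with testosterone during compound exposure; nearly all actives have a fitted effect of over 55% in size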
[7] = target: Aryl hydrocarbon receptor (Homo sapiens) (UniProt P35869); experiment: qHTS assay to identify small molecule that activate the aryl hydrocarbon receptor (AhR) signaling pathway (AID 743085); note: nearly all actives have a fitted effect of over 15% in size; note: potency is the fitted concentration of half-maximal effect;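 for activation: HG2L7.5c1 human HepG2 liver cells with stably integrated DRE-driven firefly reporter; series mostly up to about 70 µM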
Summary of the method: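 A multiplexed format paired cell viability (CellTiter-Fluor fluorescence) with AhR-dependent luciferase output (ONE-Glo luminescence) in the same wells of HepG2 DRE-luc cells after 24 h compound exposure at 37C.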

[8] = qHTS assay to identify small molecule that activate the aryl hydrocarbon receptor (AhR) signaling pathway - cell viability counter screen (AID 743086);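 note: HepG2 liver cells carrying the AhR DRE luciferase reporter; series mostly up to about 70 µM; nearly all actives have a fitted effect of over 45% in size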
Summary of the method: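 HepG2-AhR-luc (HG2L7.5c1) cells, 4000/well, treated 24 h at 37 C with compound; viability measured as CellTiter-Fluor fluorescence after 30 min in the same wells as the luciferase read.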

[9] = qHTS assay to identify small molecule antagonists of the peroxisome proliferator-activated receptor gamma (PPARg) signaling pathway - cell viability counter screen (AID 743194); note: nearly all actives have a fitted effect of over 55% in size
Summary of the method: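 Cytotoxicity counter screen in PPARg-bla HEK293H cells, same wells as reporter assay. Compounds plus 50 nM rosiglitazone (final) for 17 h at 37 C, then viability read by CellTiter-Glo luminescence.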

[10] = qHTS assay for small molecule agonists of the antioxidant response element (ARE) signaling pathway - cell viability counter screen (AID 743203; calls by dose curve; note: nearly all actives have a fitted effect of over 55% in size)
Summary of the method: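 Cells (ARE-bla HepG2, 2,000/well) receive DMSO-dissolved compounds after a 5 hrs rest. Plates incubate 16 hrs at 37C/5% CO2. CellTiter-Glo luminescence is then recorded after 30 min at room temperature.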

[11] = qHTS assay for small molecule activators of the heat shock response signaling pathway - cell viability counter screen (AID 743209); note: nearly all actives have a fitted effect of over 50% in size
Summary of the method: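 Quantitative HTS format, Tox21 10K library. HeLa cells carrying an HSE-driven beta-lactamase reporter were treated 5 h at 37 C, then assessed for viability by CellTiter-Glo luminescence.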

[12] = qHTS assay for small molecule activators of the heat shock response signaling pathway (AID 743210; active = well fitted activation curve with a large enough effect in the signal ratio in the repeat runs, with a control signal flat, not every such curve was filed as active; the % refers to the signal ratio; note: series mostly up to about 63 µM)
Summary of the method: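 HSE-bla HeLa cells (beta-lactamase reporter under heat shock response elements), plated overnight, then exposed to compounds 5 h at 37 C; LiveBLAzer B/G FRET substrate added, 2.5 h at room temperature, fluorescence intensity read.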

[13] = target: Estrogen receptor (Homo sapiens) (UniProt P03372); experiment: qHTS assay to identify small molecule agonists of the estrogen receptor alpha (ER-alpha) signaling pathway (AID 743075; calls by dose curve;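 note: HEK293 GripTite cells with ER-alpha and UAS-driven beta-lactamase reporter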)
[14] = target: Estrogen receptor (Homo sapiens) (UniProt P03372); experiment: qHTS assay to identify small molecule agonists of the estrogen receptor alpha (ER-alpha) signaling pathway using the BG1 cell line (AID 743079); note: nearly all actives have a fitted effect of over 20% in size
[15] = qHTS assay for small molecule agonists of the antioxidant response element (ARE) signaling pathway (AID 743202; active = well fitted activation curve with a large enough effect in the signal ratio in the repeat runs, not every such curve was filed as active; the % refers to the signal ratio)
Summary of the method: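 ARE-bla HepG2 cells (beta-lactamase reporter under the antioxidant response element), plated 5 hours, then exposed to compounds 16 hours at 37 C. LiveBLAzer B/G FRET substrate added for 2 hours at room temperature; fluorescence intensity read.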

[16] = target: Peroxisome proliferator-activated receptor gamma (Homo sapiens) (UniProt P37231); experiment: qHTS assay to identify small molecule agonists of the peroxisome proliferator-activated receptor gamma (PPARg) signaling pathway (AID 743094; active = well fitted activation curve with a large enough effect in the signal ratio in the repeat runs, not every such curve was filed as active; the % refers to the signal ratio)
Summary of the method: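 Stably transfected HEK293H cells (GeneBLAzer PPARg UAS-bla) were incubated with test substances for 17 h at 37C after a 5 h pre-incubation; beta-lactamase activity was then detected by FRET substrate fluorescence.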

[17] = target: Peroxisome proliferator-activated receptor gamma (Homo sapiens) (UniProt P37231); experiment: qHTS assay to identify small molecule antagonists of the peroxisome proliferator-activated receptor gamma (PPARg) signaling pathway (AID 743191; calls by dose curve; note: series mostly up to about 63 µM; nearly all actives have a fitted effect of over 30% in size)
Summary of the method: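 GeneBLAzer PPARg UAS-bla HEK293H cells, 5 h post-plating, exposed to compounds 17 h at 37C. LiveBLAzer B/G FRET substrate added for 1 h at room temperature; beta-lactamase reporter read by fluorescence intensity.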

Measured: Potency

Aromatase (Homo sapiens), sequence (P11511 whole entry, looked up): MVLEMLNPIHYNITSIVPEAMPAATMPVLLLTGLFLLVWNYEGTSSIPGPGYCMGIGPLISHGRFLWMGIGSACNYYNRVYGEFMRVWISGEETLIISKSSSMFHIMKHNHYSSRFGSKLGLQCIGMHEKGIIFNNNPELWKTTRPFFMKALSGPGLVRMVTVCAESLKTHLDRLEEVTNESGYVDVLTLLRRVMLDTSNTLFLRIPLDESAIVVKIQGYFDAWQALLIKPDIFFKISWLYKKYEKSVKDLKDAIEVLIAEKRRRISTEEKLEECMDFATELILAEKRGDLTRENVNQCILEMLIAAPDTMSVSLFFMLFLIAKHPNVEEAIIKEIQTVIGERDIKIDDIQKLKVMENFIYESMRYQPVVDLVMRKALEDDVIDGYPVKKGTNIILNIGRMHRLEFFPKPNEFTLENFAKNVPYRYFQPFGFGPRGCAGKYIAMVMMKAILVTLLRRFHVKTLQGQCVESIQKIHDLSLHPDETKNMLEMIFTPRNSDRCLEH
Peroxisome proliferator-activated receptor gamma (Homo sapiens), sequence (P37231 whole entry, looked up): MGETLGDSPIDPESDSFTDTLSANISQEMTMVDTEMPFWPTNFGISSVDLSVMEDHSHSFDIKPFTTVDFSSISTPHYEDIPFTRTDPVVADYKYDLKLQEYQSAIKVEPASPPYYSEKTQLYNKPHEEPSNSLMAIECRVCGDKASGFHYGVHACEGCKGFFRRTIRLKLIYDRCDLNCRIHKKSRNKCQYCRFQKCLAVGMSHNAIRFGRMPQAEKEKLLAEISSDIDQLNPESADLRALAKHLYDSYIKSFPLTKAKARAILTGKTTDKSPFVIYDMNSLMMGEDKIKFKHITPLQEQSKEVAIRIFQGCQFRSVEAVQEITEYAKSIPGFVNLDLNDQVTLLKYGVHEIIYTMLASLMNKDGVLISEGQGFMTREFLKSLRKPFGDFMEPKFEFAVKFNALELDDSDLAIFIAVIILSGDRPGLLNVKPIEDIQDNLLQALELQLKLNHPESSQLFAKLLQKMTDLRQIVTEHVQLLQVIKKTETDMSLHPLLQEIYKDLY
Estrogen receptor (Homo sapiens), sequence (P03372 whole entry, looked up): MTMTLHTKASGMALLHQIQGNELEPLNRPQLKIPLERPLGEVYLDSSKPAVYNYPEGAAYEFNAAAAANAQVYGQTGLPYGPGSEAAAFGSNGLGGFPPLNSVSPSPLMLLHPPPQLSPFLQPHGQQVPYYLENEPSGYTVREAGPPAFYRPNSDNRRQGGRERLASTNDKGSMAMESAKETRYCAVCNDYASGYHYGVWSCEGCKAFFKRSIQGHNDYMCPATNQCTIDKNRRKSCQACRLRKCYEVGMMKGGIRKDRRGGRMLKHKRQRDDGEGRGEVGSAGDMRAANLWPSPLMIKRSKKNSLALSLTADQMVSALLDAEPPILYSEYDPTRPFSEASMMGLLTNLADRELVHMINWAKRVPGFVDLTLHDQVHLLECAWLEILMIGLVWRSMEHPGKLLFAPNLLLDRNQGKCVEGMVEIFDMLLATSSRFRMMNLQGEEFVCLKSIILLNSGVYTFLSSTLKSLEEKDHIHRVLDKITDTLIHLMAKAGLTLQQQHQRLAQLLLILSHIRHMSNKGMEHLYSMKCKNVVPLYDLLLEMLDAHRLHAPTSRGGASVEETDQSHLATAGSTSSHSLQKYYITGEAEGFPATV
Aryl hydrocarbon receptor (Homo sapiens), sequence (P35869 whole entry, looked up): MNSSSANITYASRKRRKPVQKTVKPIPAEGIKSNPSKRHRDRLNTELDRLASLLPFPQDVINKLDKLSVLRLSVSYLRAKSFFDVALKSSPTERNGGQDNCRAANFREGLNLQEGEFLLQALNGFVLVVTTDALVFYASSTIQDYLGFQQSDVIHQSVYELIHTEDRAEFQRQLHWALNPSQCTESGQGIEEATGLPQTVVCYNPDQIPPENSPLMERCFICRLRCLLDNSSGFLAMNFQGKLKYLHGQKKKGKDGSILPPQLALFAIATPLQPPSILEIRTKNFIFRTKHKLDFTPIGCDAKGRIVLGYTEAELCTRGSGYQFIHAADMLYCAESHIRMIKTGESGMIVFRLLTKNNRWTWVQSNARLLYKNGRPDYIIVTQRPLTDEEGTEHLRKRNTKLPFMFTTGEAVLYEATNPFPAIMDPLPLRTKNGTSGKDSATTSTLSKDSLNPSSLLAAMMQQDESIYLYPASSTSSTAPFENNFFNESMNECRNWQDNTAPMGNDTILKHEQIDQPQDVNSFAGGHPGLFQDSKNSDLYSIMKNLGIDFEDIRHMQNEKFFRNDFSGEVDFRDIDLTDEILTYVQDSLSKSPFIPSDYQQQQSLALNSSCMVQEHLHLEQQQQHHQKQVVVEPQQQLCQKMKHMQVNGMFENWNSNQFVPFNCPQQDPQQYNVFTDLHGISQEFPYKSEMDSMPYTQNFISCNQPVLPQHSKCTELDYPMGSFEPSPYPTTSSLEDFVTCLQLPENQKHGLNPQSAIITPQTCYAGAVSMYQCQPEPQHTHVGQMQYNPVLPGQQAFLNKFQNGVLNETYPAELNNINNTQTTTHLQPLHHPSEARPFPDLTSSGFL

CCOC(=O)c1c(C)n(C)c2ccc(O)cc12
active: [7] 1.68 µM
not listed: [13] | [14] | [15] | [16] | [17]
inactive: all other assays above

CCN1CCC[C@H]1CNC(=O)c1c(O)c(Cl)cc(Cl)c1OC
not listed: [16] | [17]
inactive: all other assays above

Cn1c(N)c(N=O)c(=O)n(C)c1=O
active: [7] 25.1 µM
not listed: [13] | [14] | [15]
inactive: all other assays above

CCCC(=O)O[C@]1(C(=O)CO)CC[C@H]2[C@@H]3CCC4=CC(=O)CC[C@]4(C)[C@H]3[C@@H](O)C[C@@]21C
not listed: [13] | [14] | [15]
inactive: all other assays above

Brc1c(NC2=NCCN2)ccc2nccnc12
not listed: [7] | [13] | [14] | [16] | [17]
inactive: all other assays above

CCN1CCC[C@H]1CNC(=O)c1cc(S(N)(=O)=O)ccc1OC
not listed: [13] | [14] | [16]
inactive: all other assays above

COC(=O)c1cc(C(=O)OC)cc(S(=O)(=O)O)c1
not listed: [11] | [13] | [14] | [15]
inactive: all other assays above

CO[C@]12C[C@@H](COC(=O)c3cncc(Br)c3)CN(C)[C@@H]1Cc1cn(C)c3cccc2c13
active: [1] 21.1 µM | [2] 21.1 µM | [7] 29.8 µM
not listed: [13] | [14] | [15] | [17]
inactive: all other assays above

CCOC(=O)c1cccc(N)c1
not listed: [7] | [14] | [15] | [16] | [17]
inactive: all other assays above

CC(C)NC(=O)NC(C)C
not listed: [15] | [16]
inactive: all other assays above

O=C(CCCN1CCN(c2ccccn2)CC1)c1ccc(F)cc1
not listed: [13] | [14] | [15]
inactive: all other assays above

C[N+](C)(C)CC(O)CC(=O)[O-] (stereo unspecified)
not listed: [13] | [14] | [16] | [17]
inactive: all other assays above

O=C(O)CNC(=O)c1ccc([N+](=O)[O-])cc1
not listed: [13] | [14] | [15] | [17]
inactive: all other assays above

CC/C=C\CC/C=C/CO
not listed: [1] | [12] | [13] | [14] | [15] | [17]
inactive: all other assays above

CC(=O)CC(C)(C)C1CCCCC1
not listed: [1]
inactive: all other assays above
